Rows were chosen to be rich in hits. Some 2.3% of all compounds tested hit in one or more screens of this group.
CHRM1 agonist = activates human CHRM1 receptor | AID 588814 | hit rate 0.33% among 360,000 | P11229 | CHO-K1 hM1, Fluo-8 calcium fluorescence, agonist mode; 0% DMSO, 100% acetylcholine EC100 | activation, % at 3 µM;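 active = activation above the run's mean compound activation plus 3 SD, cut at about 16% in these data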;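 also: peak over basal fluorescence ratio within a 140 s kinetic read after compound addition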
Target sequence (P11229 whole entry, looked up): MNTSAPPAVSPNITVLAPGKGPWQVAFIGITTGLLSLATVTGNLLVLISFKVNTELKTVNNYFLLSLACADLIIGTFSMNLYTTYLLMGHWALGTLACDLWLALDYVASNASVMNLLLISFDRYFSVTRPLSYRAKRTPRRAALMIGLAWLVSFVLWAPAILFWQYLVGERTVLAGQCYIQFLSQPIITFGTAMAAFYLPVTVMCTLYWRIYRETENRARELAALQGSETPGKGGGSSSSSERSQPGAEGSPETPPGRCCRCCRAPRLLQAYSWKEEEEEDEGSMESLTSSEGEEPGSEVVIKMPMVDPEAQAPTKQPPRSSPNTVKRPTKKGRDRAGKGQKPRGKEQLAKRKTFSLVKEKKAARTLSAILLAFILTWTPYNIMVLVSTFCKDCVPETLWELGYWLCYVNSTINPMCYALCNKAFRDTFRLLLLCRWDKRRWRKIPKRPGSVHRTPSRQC
CHO-K1 Ca antag = nonselective inhibitor or artifact in parental CHO-K1 cells. inhibition, % at 3 µM. ATP-induced calcium, Fluo-8 fluorescence. hit rate 0.6% among 360,000. AID 602250;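 active = inhibition above a per-plate cutoff, the plate's mean sample inhibition plus 3 SD, cut at about 24% in these data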
CHRM1 PAM = potentiates human M1 receptor response to acetylcholine; CHO-K1 hM1, Fluo-8 calcium fluorescence, ACh EC20; 0% = ACh EC20, 100% = maximal ACh; P11229; activation, % at 3 µM; hit rate 0.088% among 360,000; in the data active = activation above about 19%, passing the limit was not always enough
CHRM1 antagonist = human CHRM1 antagonism; P11229; CHO-K1 hM1, Fluo-8 calcium fluorescence, ACh EC80 antagonist; inhibition, % at 3 µM; hit rate 1.3% among 360,000; AID 588852;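 active = percent inhibition above its own plate's cutoff, namely the mean of that plate's compound wells plus 3 SD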;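 also: peak over basal fluorescence ratio during 140 s after agonist addition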
M1 ag parental = nonselective activator or artifact in parental CHO-K1 cells | hit rate 0.48% among 360,000 | Fluo-8 calcium fluorescence; scaled to maximal ATP response, vehicle zero | activation, % at 3 µM | AID 602248; in the data active = activation above about 15%;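 also: untransfected CHO-K1 host cells lacking M1 receptor as counterscreen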
M1 PAM parental = nonselective activator or artifact in parental CHO-K1 calcium assay | ATP EC20, Fluo-8 calcium fluorescence; 0% at ATP EC20, 100% at ATP max | hit rate 0.02% among 360,000 | activation, % at 3 µM | AID 602247;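 active = activation above the run cutoff, the mean activation of all test compounds plus 3 SD, cut at about 40% in these data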;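 also: peak over basal fluorescence ratio in a 140 s read after ATP addition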
Large screens that a line does not name were inactive.

Cc1noc(C)c1NC(=O)Nc1ccc2c(c1)C(=O)N([C@H](C)CO)C[C@@H](C)[C@@H](CN(C)S(=O)(=O)c1cn(C)cn1)OCCCC[C@H](C)O2	CHO-K1 Ca antag 26
CCCN(CCC)Cc1cc(=O)oc2cc3c(cc12)CCC3	none
O=[N+]([O-])c1cccnc1N1CCC(c2cc(-c3ccc(Cl)cc3Cl)n[nH]2)CC1	none
CC1(C)Cc2cccc(OCC(=O)NCc3ccccc3F)c2O1	CHRM1 antagonist 29
Cc1ccc([C@@H]2C[C@H]3[C@@H](CN2S(=O)(=O)c2ccc(C)cc2)C(=O)C[C@@H](c2ccccc2F)N3S(=O)(=O)c2ccc(C)cc2)cc1	none
CC(=O)c1ccc(S(=O)(=O)NCc2ccc(C(=O)NCC(c3ccccc3)N(C)C)cc2)cc1 (configuration not stated)	CHRM1 antagonist 25.0
COc1ccc(C(=O)N2CCC(C(=O)Nc3ccccc3OC)CC2)cc1	none
Cc1cccn2cc(CNC(=O)C3CCCCC3)nc12	M1 ag parental 19
C/C(=N/OC(=O)c1c(-c2ccccc2Cl)noc1C)c1cnccn1	CHRM1 antagonist 74.4
Nc1c(C(=O)O)sc2nc3c(cc12)CCCC3	M1 ag parental 16.1
CC(C)CC(=O)NC(=S)Nc1sc2c(c1C(N)=O)CCC2	CHO-K1 Ca antag 37.7
Cc1cc(/C=N/n2cnnc2)c(C)n1-c1ccc(OCc2ccc(Cl)cc2)cc1	CHO-K1 Ca antag 24
Cc1ccc(S(=O)(=O)n2c(N)nc3cc(C)c(C)cc32)cc1	CHRM1 antagonist 20
Cn1c(=O)[nH]c2c(nc(-c3ccc(Cl)cc3)n2C)c1=O	CHO-K1 Ca antag 29
COc1ccc(S(=O)(=O)N2CCOCC2)cc1Br	none
CCCNCCC(c1ccco1)c1ccccc1OC (configuration not stated)	CHRM1 antagonist 41
CC1(C)CC(=O)C(C=Nc2ccccc2Sc2ccccc2)=C(O)C1	CHRM1 antagonist 63
CN(CC1CCCN(CCc2cccc(C(F)(F)F)c2)C1)C(=O)c1cc2ccccc2o1 (configuration not stated)	CHRM1 antagonist 52.0
O=C1NC(c2ccc(F)cc2)Oc2ccccc21 (configuration not stated)	none
CC1(C(=O)Nc2ccc3c(c2)OCCO3)CCC(=O)N1CC(F)(F)F (configuration not stated)	none
CC(C)c1ccc(/C=C2\SC(=O)N(CC(=O)NC3C=CS(=O)(=O)C3)C2=O)cc1 (configuration not stated)	CHRM1 antagonist 43
N#Cc1ccc(C(=O)OCC(=O)Nc2cccc(S(=O)(=O)NC3=NCCC3)c2)cc1	none
O=C(Nc1cccc(CNCCc2c[nH]c3ccccc23)c1)c1ccccc1Cl	M1 ag parental 26.8
COCC(=O)Nc1ccc2c(c1)OCC(=O)N2Cc1ccccc1F	none
CCN(CC)C(CNC(=O)CSc1nnnn1-c1c(C)cccc1C)c1ccco1 (configuration not stated)	CHRM1 antagonist 37
CNS(=O)(=O)c1cccc(C(=O)NCC(c2cccs2)N(C)C)c1 (configuration not stated)	none
O=C1NC[C@H](CCCCN2C[C@H](Cc3ccccc3)N(CC3CCCCC3)C(=O)C2=O)N(CCC2CCCCC2)C1=O	none (no result: CHRM1 agonist, CHRM1 PAM, CHRM1 antagonist)
CC(c1ccccc1)C1OCC(C[N+]2(C)CCCCC2)O1 (configuration not stated)	CHRM1 antagonist 98.6
Cc1cc(=O)n2cn[nH]c2n1	none
CN1CCN(c2nc(-c3ccco3)cc(C(F)(F)F)n2)CC1	CHRM1 antagonist 60
CC(=O)c1ccc(OCCCN2CCCCC2)cc1	none
CCN1/C(=C/C=C/C=C/C=C/c2sc3ccccc3[n+]2CC)Sc2ccccc21	none
CCCCN(C)S(=O)(=O)c1cc2c3c(c1)CCC(=O)N3CCC2	none
OC(c1ccccn1)C1CCN(Cc2nc(C(c3ccccc3)c3ccccc3)no2)CC1 (configuration not stated)	none
O=C(Nc1ccc(N2CCCC2)cc1)c1cc(Cl)ccc1Cl	CHRM1 antagonist 36.0
N#C/C(=C\C=C\c1ccccc1)C(=O)NCc1ccco1	none
Cc1nc2c(nnn2Cc2ccccc2)c(=O)[nH]1	CHO-K1 Ca antag 25
Cc1ccccc1SCC(=O)OCC(=O)Nc1sccc1C(N)=O	CHO-K1 Ca antag 28, M1 ag parental 16
N#CC(c1nc2ccccc2nc1N1CCCC1)S(=O)(=O)c1ccccc1 (configuration not stated)	none
CCCCCCCCN1C(=O)[C@H](CC(=O)NCc2cccc(C(F)(F)F)c2)C[C@@]2(C(=O)OCC)CCCC=C12	none (no result: CHRM1 agonist, CHRM1 PAM, CHRM1 antagonist)
O=S(=O)(c1cccc(COc2ccc(Cl)cc2Cl)c1)N1CCOCC1	none
Nc1[nH]n(-c2ccccc2)c(=O)c1N=Nc1ccccc1[N+](=O)[O-]	none
COc1cc(C)c(Cl)c(C)c1S(=O)(=O)NCc1cccnc1	CHO-K1 Ca antag 27.3
O=C(NN1C(=O)NC2(CCCCC2)C1=O)c1cc2cc(Cl)ccc2o1	none
CC(C)(C)c1ccc(S(=O)(=O)NNC(=O)C2CCN(Cc3cccc(F)c3)CC2)cc1	M1 ag parental 22.8
CCOC(=O)c1c(-c2cccc([N+](=O)[O-])c2)cn2ccccc12	none
CCOc1ccccc1-c1ccc2nccn2c1	CHRM1 antagonist 61
O=C(C[N+]1(CC#Cc2ccccc2)CCOCC1)c1ccccc1	none
O=C(c1cc2ccccc2cc1O)N1CCCC1	M1 ag parental 19.4
CCNC(=S)Nc1ccc(Cl)c(C(F)(F)F)c1	none
Cc1cc(N2CCN(c3ccccn3)CC2)n2c(nc3ccccc32)c1C#N	CHO-K1 Ca antag 29
CC(C)Nc1nc(NCCN2CCNC2=O)c2sccc2n1	none
O=C(c1ccc(-c2nc3ccccc3s2)o1)N1CCN(c2ccccc2O)CC1	CHO-K1 Ca antag 30
CN1CCN(c2nc3c(c(=O)[nH]c(=O)n3C)n2CCSc2nc3ccccc3s2)CC1	CHRM1 agonist 17.6, CHO-K1 Ca antag 27.2
